In PubChem BioAssay (NCI):
Compounds without any hit were thinned out: in the full panel of roughly 83,000, 20% have a hit.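 For each line, cells grew in 96-well plates with the test compound present at a single concentration for 48 hours.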

Legend:
Assay in all cases: NCI-60 one-dose screen, 48 h (100 = growth as untreated, 0 = no growth, -100 = all killed)
Conditions in all cases: 10 µM; active = growth percent below 10; inactive = the rest
NCI-H23 lung = system: NCI-H23 lung
NCI-H226 lung = system: NCI-H226 lung
NCI-H322M lung = system: NCI-H322M lung
NCI-H460 lung = system: NCI-H460 lung
NCI-H522 lung = system: NCI-H522 lung
A549/ATCC NSCLC = system: A549/ATCC NSCLC
786-0 renal = system: 786-0 renal
COLO 205 colon = system: COLO 205 colon
DU-145 prostate = system: DU-145 prostate
K-562 leukemia = system: K-562 leukemia
MALME-3M melanoma = system: MALME-3M melanoma
MDA-MB-231 breast = system: MDA-MB-231 breast
RXF 393 renal = system: RXF 393 renal
SF-268 CNS = system: SF-268 CNS
SF-295 CNS = system: SF-295 CNS
SF-539 CNS = system: SF-539 CNS
UACC-257 melanoma = system: UACC-257 melanoma
M14 melanoma = system: M14 melanoma
HOP-62 NSCLC = system: HOP-62 NSCLC
HOP-92 NSCLC = system: HOP-92 NSCLC

Measured: growth

CC(C)=NNc1ccc([N+](=O)[O-])cc1[N+](=O)[O-]
inactive: NCI-H23 lung 95.5% | NCI-H226 lung 98.3% | NCI-H322M lung 87.9% | NCI-H460 lung 88.1% | NCI-H522 lung 82.1% | A549/ATCC NSCLC 83.2% | 786-0 renal 93.8% | COLO 205 colon 84.9% | DU-145 prostate 89.8% | K-562 leukemia 60.2% | MALME-3M melanoma 159% | MDA-MB-231 breast 82.4% | RXF 393 renal 109% | SF-268 CNS 85.1% | SF-295 CNS 69.8% | SF-539 CNS 95.6% | UACC-257 melanoma 101% | M14 melanoma 74.3%

O=C(Nc1cc(-c2ccccc2)[nH]n1)c1ccc(Cl)cc1
inactive: NCI-H23 lung 87.8% | NCI-H226 lung 88.4% | HOP-62 NSCLC 88.3% | NCI-H460 lung 56% | HOP-92 NSCLC 81.4% | NCI-H522 lung 72.5% | A549/ATCC NSCLC 70.3% | 786-0 renal 79.5% | COLO 205 colon 104% | DU-145 prostate 77.6% | K-562 leukemia 61.1% | MALME-3M melanoma 92.6% | MDA-MB-231 breast 114% | RXF 393 renal 32.4% | SF-268 CNS 74.2% | SF-295 CNS 71.2% | SF-539 CNS 66.2% | UACC-257 melanoma 77.9% | M14 melanoma 64.4%

Cc1ccc(C(=O)NC2c3ccccc3Oc3ccccc32)cc1
inactive: NCI-H23 lung 70.4% | NCI-H226 lung 79% | HOP-62 NSCLC 32.2% | NCI-H460 lung 59.8% | HOP-92 NSCLC 62.1% | NCI-H522 lung 41.2% | A549/ATCC NSCLC 48.9% | 786-0 renal 25.7% | COLO 205 colon 73.6% | DU-145 prostate 88.2% | K-562 leukemia 14.3% | MALME-3M melanoma 53.2% | MDA-MB-231 breast 58.4% | RXF 393 renal 74.9% | SF-268 CNS 64.1% | SF-295 CNS 24.8% | SF-539 CNS 61.3% | UACC-257 melanoma 57.7% | M14 melanoma 36%

O=C(O)CCC(NC(=O)OCc1ccccc1)C(=O)O (stereo unspecified)
inactive: NCI-H23 lung 101% | NCI-H226 lung 98.8% | NCI-H322M lung 98.6% | NCI-H460 lung 111% | NCI-H522 lung 99.6% | 786-0 renal 104% | COLO 205 colon 113% | DU-145 prostate 98.7% | K-562 leukemia 96.6% | MALME-3M melanoma 96.9% | MDA-MB-231 breast 97% | RXF 393 renal 109% | SF-268 CNS 100% | SF-295 CNS 102% | SF-539 CNS 111% | M14 melanoma 103%

CC(=O)Nc1cccc(Cl)c1C
inactive: NCI-H23 lung 103% | NCI-H226 lung 102% | NCI-H322M lung 94% | NCI-H460 lung 106% | NCI-H522 lung 87.7% | A549/ATCC NSCLC 88.2% | 786-0 renal 96.5% | COLO 205 colon 107% | DU-145 prostate 106% | MALME-3M melanoma 101% | MDA-MB-231 breast 99.5% | RXF 393 renal 106% | SF-268 CNS 92.3% | SF-295 CNS 105% | SF-539 CNS 107% | UACC-257 melanoma 84.9% | M14 melanoma 108%

C#C[C@H]1CCCCCC1O (stereo partly specified)
inactive: NCI-H23 lung 95.7% | NCI-H226 lung 96.5% | HOP-62 NSCLC 105% | NCI-H460 lung 106% | HOP-92 NSCLC 87% | NCI-H522 lung 94.8% | A549/ATCC NSCLC 105% | 786-0 renal 103% | COLO 205 colon 111% | DU-145 prostate 110% | K-562 leukemia 101% | MALME-3M melanoma 104% | MDA-MB-231 breast 102% | RXF 393 renal 103% | SF-268 CNS 105% | SF-295 CNS 108% | SF-539 CNS 106% | UACC-257 melanoma 107% | M14 melanoma 107%

CCc1nc(N)nc(N)c1-c1ccc(Cl)cc1
inactive: NCI-H23 lung 64.4% | NCI-H226 lung 65.7% | HOP-62 NSCLC 64.2% | NCI-H460 lung 21.2% | HOP-92 NSCLC 97.7% | NCI-H522 lung 83% | A549/ATCC NSCLC 26.6% | 786-0 renal 35.9% | COLO 205 colon 76.5% | DU-145 prostate 55.4% | K-562 leukemia 20.3% | MDA-MB-231 breast 69.9% | RXF 393 renal 71.6% | SF-268 CNS 49.2% | SF-295 CNS 37.5% | UACC-257 melanoma 72.4% | M14 melanoma 40.9%

O=S(=O)(O)CC(O)CN1CCN(CCO)CC1 (stereo unspecified)
inactive: NCI-H23 lung 94.2% | NCI-H226 lung 108% | HOP-62 NSCLC 110% | NCI-H460 lung 114% | HOP-92 NSCLC 86.2% | NCI-H522 lung 89% | A549/ATCC NSCLC 98.8% | 786-0 renal 105% | COLO 205 colon 106% | DU-145 prostate 111% | K-562 leukemia 97.4% | MALME-3M melanoma 114% | MDA-MB-231 breast 119% | RXF 393 renal 105% | SF-268 CNS 109% | SF-295 CNS 119% | SF-539 CNS 111% | UACC-257 melanoma 97.8% | M14 melanoma 105%

CC1CC(O)CC(C)(C)C1 (stereo unspecified)
inactive: NCI-H23 lung 98.4% | NCI-H226 lung 106% | NCI-H322M lung 98.2% | NCI-H460 lung 106% | A549/ATCC NSCLC 97.3% | 786-0 renal 107% | COLO 205 colon 102% | DU-145 prostate 101% | K-562 leukemia 110% | MALME-3M melanoma 97.4% | MDA-MB-231 breast 105% | RXF 393 renal 115% | SF-268 CNS 91.9% | SF-295 CNS 98.7% | SF-539 CNS 95.2% | UACC-257 melanoma 97.8% | M14 melanoma 108%
